Molecules are shown by their SMILES. Results filed as inconclusive are left out. Active and inactive are the calls of the source. Calls come from the whole dose curve; as a rule, active = well fitted curve in the direction sought with a large enough effect; inconclusive = small, poorly fitted or top-dose-only effect, or another doubt; inactive = no such curve, though single readings can be large or run the other way.
% is set by controls: 0 for no effect and ±100 for the full control effect; potency is the fitted concentration of half-maximal effect.

This assay can be described thus: qHTS for Inhibitors of the vitamin D receptor (VDR): Hit Validation using a Texas Red Assay (AID 602201). As to conditions: VDR coregulator binding, Texas Red fluorescence polarization, agonist-bound VDR ligand-binding domain; series mostly up to 57.1 µM; activity, negative = inhibition: at the top concentration. In outline: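 Fluorescence polarization with 1.5 uM VDR-LBD, LG19078 and 7 nM Texas Red (final). After 2 hours at ambient temperature, read at Ex 595 nm/Em 615 nm.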
On the technique in general: Quantitative high-throughput screening tests each substance at several concentrations.
With `O=C(Nc1ccc(F)cc1)c1nc(S(=O)(=O)Cc2ccccc2)ncc1Cl`, the Potency was 5.62 µM (active).

Take `Cc1cccc2c1N(CCCOc1ccccc1)C(=O)C2=O`: the “activity, negative = inhibition” value is -7.87% (inactive).

`CCN1C(=O)/C(=C\C(=O)c2cccs2)c2cc(Br)ccc21`: the “activity, negative = inhibition” value is -13.2% (inactive).

For the molecule `CCCc1nnc(NC(=O)c2nc(S(=O)(=O)Cc3cccc(C)c3)ncc2Cl)s1`, the “activity, negative = inhibition” value is -10.4% (inactive).

With `Cc1nc2ccc(N=NN(C)C)cc2[nH]1`, the “activity, negative = inhibition” value was -12.3% (inactive).

Consider `CC(C)(C)C1C/C(=C/c2ccccn2)C(=O)/C(=C/c2ccccn2)C1` (configuration not stated), for which the Potency is 3.16 µM (active).

`O=C(O)CN1C(=O)/C(=C\c2cc(Br)ccc2OCc2ccc(Cl)cc2Cl)SC1=S`: the “activity, negative = inhibition” value is 28.6% (inactive).

Turning to `Cc1ccc(CSC2=NS(=O)(=O)c3ccccc32)cc1`, the Potency is 7.94 µM (active).

Take `CCN(CC)c1ccc(NC(=O)c2cccc(C)c2)cc1S(=O)(=O)Nc1ccccc1OC`: the “activity, negative = inhibition” value is -5.85% (inactive).

For `CCS(=O)(=O)c1oc(-c2ccc(F)cc2)nc1S(=O)(=O)c1ccccc1`, the Potency is 7.08 µM (active).

`CC(=O)N(C(C)=O)N1C(=O)C2C3c4ccccc4C(c4ccccc43)C2C1=O` (configuration not stated): the “activity, negative = inhibition” value is -17.7% (inactive).

For the molecule `O=C1NN(c2ccccc2)C(=O)/C1=C\c1cccc(OC(=O)c2cccs2)c1`, the “activity, negative = inhibition” value was 35.2% (inactive).

For `C=CCOc1c(Br)cc(/C=C2/C(=O)ON=C2C)cc1OC`, the “activity, negative = inhibition” value is -6.68% (inactive).

For the molecule `CCC(=O)Nc1cccc(C(=O)/C=C/c2cc(Br)ccc2OC)c1`, the Potency is 28.2 µM (active).

As for `c1ccc(OCc2nn3c(Cn4nnc5ccccc54)nnc3s2)cc1`, the Potency is 14.1 µM (active).

`Cc1cc2nc3ccc(N(C)C)cc3nc2cc1N`: the Potency was 3.55 µM (active).

Take `CCc1oc2ccccc2c1C(=O)CCN1CCCCC1`: the Potency was 3.55 µM (active).

Regarding `O=C1/C(=C/c2cccc([N+](=O)[O-])c2)CCc2ccccc21`, the Potency is 31.6 µM (active).

Regarding `Cn1c(/C(C#N)=C/c2ccc(C(F)(F)F)cc2)nc2ccccc21`, the Potency was 14.1 µM (active).

Regarding `O=C(Nc1cc(S(=O)(=O)N2CCOCC2)ccc1N1CCCC1)c1ccc(Cl)cc1`, the Potency is 20 µM (active).

Turning to `CC(C)c1nnc(NC(=O)CCS(=O)(=O)c2nc(-c3cccs3)cc(C(F)(F)F)n2)s1`, the “activity, negative = inhibition” value is -16.8% (inactive).

Turning to `CC1(C)CC(=O)C(C(C2=C(O)CC(C)(C)CC2=O)c2ccc(O)c([N+](=O)[O-])c2)=C(O)C1`, the “activity, negative = inhibition” value was -18.9% (inactive).

Take `O=C(O)c1cccc(CN2C(=O)S/C(=C/c3cccc([N+](=O)[O-])c3)C2=O)c1`: the Potency is 20 µM (active).

Regarding `COc1cccc(C(=O)Oc2ccccc2/C=C\C(=O)c2cc3ccccc3o2)c1`, the Potency is 3.16 µM (active).

On to `COc1cc(/C=C2\C(=O)ON=C2c2ccccc2)cc(Cl)c1O`, for which the “activity, negative = inhibition” value was 23.8% (inactive).

In the case of `Cc1ccc(S(=O)(=O)Oc2ccc(/C=C3\C(=N)N4N=C(S(C)(=O)=O)SC4=NC3=O)cc2)cc1`, the “activity, negative = inhibition” value was 47.3% (inactive).

On to `Cc1ccc(NN2C(=O)C=C(c3ccccc3)C2=O)cc1`, for which the “activity, negative = inhibition” value is -16.9% (inactive).

As for `CCS(=O)(=O)c1ncc(Cl)c(C(=O)Nc2ccc(S(=O)(=O)N3CCCC(C)C3)cc2)n1` (configuration not stated), the Potency is 3.55 µM (active).

For `CCOC(=O)N1C(=O)[C@@](CC)(c2ccccc2)N1C(=O)OCC`, the “activity, negative = inhibition” value is -14.9% (inactive).

In the case of `CC1=CC(=O)C(C(C)C)=CC1=NC(=O)c1ccc(C)cc1`, the “activity, negative = inhibition” value was -11.6% (inactive).

As to `CCOC(=O)c1c(C)oc2c1c1c(c3ccccc32)OCN(Cc2cccnc2)C1`, the Potency is 20 µM (active).

Consider `O=C(O)CCNc1ccc(NCCC(=O)O)c2c1C(=O)c1ccccc1C2=O`, for which the Potency is 8.91 µM (active).

For `Cc1sc(C(C2C(=O)CC(C)(C)CC2=O)C2C(=O)CC(C)(C)CC2=O)cc1[N+](=O)[O-]`, the Potency is 7.94 µM (active).

For `Cc1ccc(NC(=O)C2=C(c3ccccc3)S(=O)(=O)CCS2(=O)=O)cc1`, the Potency is 10 µM (active).

For the molecule `CN(C)c1ccc(C(=S)N2CCN(c3ccc([N+](=O)[O-])cc3)CC2)cc1`, the “activity, negative = inhibition” value was -14.2% (inactive).

Take `O=S(=O)(/C(=C/c1ccc(C(F)(F)F)cc1)c1nc2ccccc2[nH]1)c1ccccc1`: the “activity, negative = inhibition” value is -7.1% (inactive).

For `CN1C(=O)/C(=N\OC(=O)c2ccccc2Cl)c2ccccc21`, the Potency is 31.6 µM (active).

Source of the values: PubChem BioAssay (NCATS).
